Source: paper PMC5540273 (PLoS ONE, 2017)

How the values were obtained:
Details in all cases: concentration: 1 μM, replicates: in singlicate; n = 1
INSRR = tested on: INSRR
INSR = tested on: INSR
IRAK1 = tested on: IRAK1
IRAK3 = tested on: IRAK3
IRAK4 = tested on: IRAK4
ITK = tested on: ITK
[1] = tested on: JAK1(JH1domain-catalytic)
[2] = tested on: JAK1(JH2domain-pseudokinase)
[3] = tested on: JAK2(JH1domain-catalytic)
[4] = tested on: JAK3(JH1domain-catalytic)
JNK1 = tested on: T1, JNK1
T1 construct: gene MAPK8

JNK2 = tested on: T2, JNK2
T2 construct: gene MAPK9

JNK3 = tested on: T3, JNK3
T3 construct: gene MAPK10

KIT-autoinhibited = tested on: KIT-autoinhibited
KIT = tested on: KIT
LATS1 = tested on: LATS1
LATS2 = tested on: LATS2
LCK = tested on: LCK
LIMK1 = tested on: LIMK1
LIMK2 = tested on: LIMK2
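Also: KINOMEscan kinase panel screen.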

SMILES	%Inh (INSRR)	%Inh (INSR)	%Inh (IRAK1)	%Inh (IRAK3)	%Inh (IRAK4)	%Inh (ITK)	%Inh [1]	%Inh [2]	%Inh [3]	%Inh [4]	%Inh (JNK1)	%Inh (JNK2)	%Inh (JNK3)	%Inh (KIT-autoinhibited)	%Inh (KIT)	%Inh (LATS1)	%Inh (LATS2)	%Inh (LCK)	%Inh (LIMK1)	%Inh (LIMK2)
CC(C)(C)OC(=O)NC1CCCN(c2cc(-c3ccc4c(N)n[nH]c4c3)nc(N)n2)C1 (centres unmarked) [GSK2286096]	0%	0%	0%	0%	8%	6%	6%	15%	0%	0%	34%	21%	7%	0%	8%	11%	0%	0%	6%	0%
FC(F)(F)c1ccc(-c2cc(-c3c[nH]nc3-c3ccccn3)ccn2)cc1 [GW599550]	0%	0%	25%	5%	3%	11%	29%	0%	14%	0%	0%	5%	0%	0%	26%	0%	40%	25%	7%	0%
COc1cc2ncnc(Nc3ccc(OCc4ccccc4Br)c(Cl)c3)c2cc1OC.Cl [GI261590]	0%	0%	32%	13%	18%	12%	17%	0%	0%	0%	15%	10%	0%	0%	3%	8%	3%	57%	0%	3%
Cc1ccc(NC(=O)c2cccc(C#N)c2)cc1-c1ccc(C(=O)Nc2ccncc2)cc1 [GSK1398463]	2%	6%	24%	9%	21%	16%	3%	6%	39%	0%	25%	16%	17%	13%	100%	19%	0%	83%	28%	14%
NC(=O)c1sc(-n2cnc3ccccc32)cc1OCc1ccccc1F [GSK1024306]	0%	0%	0%	0%	0%	8%	6%	0%	21%	0%	3%	28%	14%	0%	0%	0%	0%	9%	0%	20%
COc1cc2c(Nc3cccc(NC(=O)c4ccccc4)c3)ncnc2cc1OCCCN1CCOCC1 [GSK223810]	7%	10%	0%	41%	0%	9%	0%	0%	4%	0%	34%	58%	31%	0%	93.4%	0%	0%	84%	13%	7%
CNc1nccc(-c2c(-c3ccc(F)cc3)ncn2C2CCN(C)CC2)n1 [SB-222903]	0%	5%	0%	0%	0%	5%	24%	5%	5%	0%	0%	69%	43%	0%	0%	2%	0%	0%	0%	0%
CNc1nccc(-c2c(-c3ccc(F)cc3)ncn2CCCN2CCOCC2)n1 [SB-222516]	0%	0%	6%	10%	9%	4%	0%	0%	8%	0%	12%	0%	0%	4%	2%	0%	0%	1%	11%	95.2%
CC(=O)Nc1n[nH]c2ncc(-c3ccccc3)cc12 [SB-548492]	12%	0%	0%	25%	0%	0%	0%	87%	15%	0%	40%	17%	17%	21%	67%	14%	4%	30%	0%	45%
FC(F)(F)c1ccc(-c2nn3ncccc3c2-c2ccnc(Nc3cccc(C(F)(F)F)c3)n2)cc1 [GW828205]	0%	0%	0%	11%	0%	15%	0%	5%	0%	0%	0%	0%	0%	2%	43%	0%	0%	25%	0%	0%
